{
  "source": "PubChem BioAssay AID720541",
  "about": "(National Center for Advancing Translational Sciences (NCATS), 2013)",
  "note": "“And” between values parts separate entries of the source, which are not always exact repeats. Equal entries are not always repeated. Out of some 1,300 compounds screened, about 420 (32%) were called active. Not shown: some 32% with an inconclusive outcome. The call rests on the fitted dose curve; in most records, active means well fitted inhibition curve with a large enough effect; inconclusive means small, poorly fitted or top-dose-only effect; inactive means no such curve, though single readings can be large or run the other way. The list shows a part of the results. The source holds several records for some structures; these can differ, active in one and inactive in another. Potency means the concentration at half of the fitted maximal effect.",
  "data": [
    {"molecular_target": "C-terminal-binding protein 1 (Homo sapiens) (UniProt Q13363)", "assay": "qHTS for Inhibitors of the Phosphatase Activity of Eya2: Carboxyl-terminal binding protein (CtBP) Counterscreen for Cherry-picked Compounds; further: nearly all actives have a fitted effect of over 65% in size", "conditions": "purified protein-protein binding, AlphaScreen, 3 h; series mostly up to 46.1 µM", "description": "The Eya protein family is an essential co-activator of the Six1 transcription factor. Six1 is a developmental gene that is abnormally re-expressed in a large percentage of breast cancers. This over-expression plays a causal role in the initiation and metastatic development of breast cancers. The Eya family of protein is also found to contain a unique HAD phosphatase domain with protein tyrosine phosphatase activity which can potentially play a role in Six1-mediated breast tumorigenesis. Recently, Eya2 is found to dephosphorylate the histone variant H2AX and direct cells towards DNA repair instead of apoptosis in the event of DNA damage.\nA 1536 well format, fluorescence based qHTS assay was developed and used to target the phosphatase activity of Eya2 (AID 488837). In addition, a CtBP counterscreen was developed using the AlphaScreen technology to evaluate compound selectivity to target […]. The data herein reports the activity of the cherry-picked compounds against the CtBP AlphaScreen. Compounds that are active or have > 100 fold selectivity vs. the Eya2 activity were excluded for further characterization. Inactivity is the desired outcome for the CtBP counterscreen.\nNIH Chemical Genomics Center [NCGC]\nNIH Molecular Libraries Probe Centers Network [MLPCN]\nAssay Submitter (PI): Rui Zhao, University of Colorado Denver\nFour microliters of reagent (25 nM GST-E1A, 25 nM CtBP-6x HIS) was dispensed in a 1536 well Greiner plates. Twenty-three nanoliter of test compounds (final concentration of 2.5 nM - 46 uM) and positive control E1A peptide inhibitor (final concentration of 0.14 nM - 4.6 uM) were added to the plates using the Kalypsys pintool equipped with a 1536 pin head. The plates was then incubated at room temperature for 2 hours followed by addition of 1 uL Alpha bead donor / acceptor mix (20 ug/mL final concentration). The assay plates were incubated for additional 1 hour at room temperature and protected from light. The AlphaScreen signal was obtained using the PerkinElmer EnVision plate reader using the 680 nm excitation and 520 - 620 nm emission filters. The data was normalized to the E1A peptide inhibitor for maximum inhibition and DMSO treated wells as negative control.", "values": [
      {"smiles": "CN(C)c1ccc(Sc2ccc3nc(N)nc(N)c3c2)cc1", "Potency": "6.75 µM (active)"},
      {"smiles": "COc1ccccc1NC(=O)CCCCCN1C(=O)c2cccc3cccc(c23)C1=O", "Potency": "inactive"},
      {"smiles": "COc1ccc(C(=O)Nc2nc(-c3ccccn3)cs2)cc1S(=O)(=O)N1CCOCC1", "Potency": "1.51 µM (active)"},
      {"smiles": "CCN(CC)c1ccc(/C=C2\\CCC(/C=C(\\C#N)C(=O)Nc3ccccc3F)=C2N2CCOCC2)cc1", "Potency": "23.9 µM (active)"},
      {"smiles": "Cc1cc(C(=O)c2ccccc2)cc(C)c1O", "Potency": "inactive"},
      {"smiles": "Cc1n[nH]c(=S)n(NC(=O)CC(=O)Nn2c(=S)[nH]nc(C)c2=O)c1=O", "Potency": "1.2 µM (active)"},
      {"smiles": "O=C(Nc1nncs1)c1cc(-c2ccco2)nc2ccccc12", "Potency": "13.5 µM (active)"},
      {"smiles": "O=C(Cc1cccs1)Nc1ccc2c(c1)C(=O)OC2", "Potency": "inactive"},
      {"smiles": "N#C/C(=C/c1ccc(OC(=O)c2ccc(Br)s2)cc1)c1nc2ccccc2[nH]1", "Potency": "inactive"},
      {"smiles": "CCCC(=O)NC(c1ccc(OC)c(OC)c1)c1cc(Cl)c2cccnc2c1O", "note": "(stereo not given)", "Potency": "1.69 µM (active)"},
      {"smiles": "CNc1ccc(/C=C2\\C=Cc3ccccc32)cc1OC", "Potency": "8.49 µM (active)"},
      {"smiles": "COc1cc(N=c2oc3c(C)ncc(CO)c3cc2C(N)=O)cc(OC)c1OC", "Potency": "4.78 µM (active)"},
      {"smiles": "O=C(Nc1ccc(F)cc1)c1ccc2[nH]c(=O)c(=O)[nH]c2c1", "Potency": "1.9 µM (active)"},
      {"smiles": "O=S(=O)(c1ccc(Cl)cc1)N1CCOCC1", "Potency": "inactive"},
      {"smiles": "CC(C)(C)C(=O)[C@H]1[C@H](c2ccccc2)[C@@]2(N=C(c3ccccc3)OC2=O)C2c3ccccc3C=NN21", "note": "(stereo not given in full)", "Potency": "inactive"},
      {"smiles": "O=C(COC(=O)c1n[nH]c(=O)c2ccccc12)Nc1cccc(S(=O)(=O)N2CCOCC2)c1", "Potency": "inactive"},
      {"smiles": "CC1C=CCC2C(=O)N(c3ccc(OC(=O)c4cccs4)cc3)C(=O)C12", "note": "(stereo not given)", "Potency": "inactive"},
      {"smiles": "CCOc1ccc(NC(=O)C2CC(=O)N(CCc3ccc(OC)c(OC)c3)C2)cc1OCC", "note": "(stereo not given)", "Potency": "19 µM (active)"},
      {"smiles": "CCOc1ccc2c(c1)C(c1ccc(C)cc1)=NNC(c1ccc(OC)cc1)=N2", "Potency": "inactive"},
      {"smiles": "CCc1cnc2ccccc2c1/C=C/c1ccc(N(C)C)cc1", "Potency": "10.7 µM (active)"},
      {"smiles": "Cc1ccccc1Nc1c(-c2ccccn2)nc2ccccn12", "Potency": "2.69 µM (active)"},
      {"smiles": "COC(=O)c1ccc(C23CC4(C2)[C@H](CN(CC2CCCCC2)[C@@H]4c2ccccc2)C3c2ccc(Cl)nc2)cc1", "note": "(stereo not given in full)", "Potency": "inactive"},
      {"smiles": "O=C(CSc1ccc(-c2ccccn2)nn1)Nc1cccc(F)c1", "Potency": "inactive"},
      {"smiles": "CC1Cc2ccccc2N1C(=O)C1CCCN1S(=O)(=O)c1ccc(Cl)cc1", "note": "(stereo not given)", "Potency": "inactive"},
      {"smiles": "CC1(C)CC2CC(C)(CN2/C=N/c2sc3c(c2C#N)CC(C)(C)NC3(C)C)C1", "note": "(stereo not given)", "Potency": "inactive"},
      {"smiles": "C[C@@H](NC(=O)c1nc[nH]c1C(=O)N[C@@H](Cc1ccccc1)C(=O)OC(C)(C)C)c1ccccc1", "Potency": "inactive"},
      {"smiles": "CCN(Cc1cccc(S(=O)(=O)O)c1)c1ccc(C(=C2C=CC(=[N+](CC)Cc3cccc(S(=O)(=O)O)c3)C=C2)c2ccccc2S(=O)(=O)[O-])cc1", "Potency": "12 µM (active)"},
      {"smiles": "Cc1cccc(N2CCN(C(=O)C3COc4ccccc4O3)CC2)c1C", "note": "(stereo not given)", "Potency": "inactive"},
      {"smiles": "O=c1[nH]c(=O)n(C2C[C@H](O)[C@@H](CO)O2)cc1C(F)(F)F", "note": "(stereo not given in full)", "Potency": "inactive"},
      {"smiles": "CN(C)c1ccc(/C=C2\\C=Cc3ccccc32)cc1N", "Potency": "13.5 µM (active)"},
      {"smiles": "CCn1cc(C(=O)OCC(=O)c2cc(C)n(-c3ccccc3F)c2C)c(=O)c2ccc(C)nc21", "Potency": "16.9 µM (active)"},
      {"smiles": "COc1ccc2cc(C(=O)N3CCN(c4ccc(F)cc4)CC3)[nH]c2c1", "Potency": "inactive"},
      {"smiles": "CCOc1ccc(Nc2cc3n(c(=O)n2)CCc2cc(OC)c(OC)cc2-3)cc1", "Potency": "5.36 µM (active)"},
      {"smiles": "OCCN(Cc1cccnc1)Cc1ccccn1", "Potency": "5.36 µM (active)"},
      {"smiles": "CC(=O)N1CCCc2cc(S(=O)(=O)N3CCCC(C(=O)N4CCN(c5cc(C)ccc5C)CC4)C3)ccc21", "note": "(stereo not given)", "Potency": "inactive"},
      {"smiles": "O=C(Nc1ccc(F)cc1)c1nc[nH]c1C(=O)O", "Potency": "7.57 µM (active)"},
      {"smiles": "COc1ccc(-n2c(CN3CCN(c4ccccc4OC)CC3)nc3ccc([N+](=O)[O-])cc3c2=O)c(OC)c1", "Potency": "inactive"},
      {"smiles": "COc1cc(C2C(C#N)=C(N)Oc3n[nH]c(C)c32)ccc1OC(=O)c1ccccc1", "note": "(stereo not given)", "Potency": "8.49 µM (active)"},
      {"smiles": "COc1ccc(C2CC(c3ccccc3OC(=O)/C=C/c3ccccc3)=NN2C(C)=O)cc1", "note": "(stereo not given)", "Potency": "1.69 µM (active)"},
      {"smiles": "CC(C)OCCCNC(=O)c1ccccc1NC(=O)C1=CSCCO1", "Potency": "inactive"},
      {"smiles": "Cc1ccc(C2CC(c3ccc(Br)cc3)=NN2C(=O)CSC2=NN3CCCC(=O)N=C3S2)cc1", "note": "(stereo not given)", "Potency": "inactive"},
      {"smiles": "CN(C)c1ccc(/C=C2\\c3ccccc3-c3ccc(N(C)C)cc32)cc1", "Potency": "5.36 µM (active)"},
      {"smiles": "CC1=C(C(=O)OC(C)C)C(c2ccc(N(C)C)cc2)C2=C(CC(C)(C)CC2=O)N1", "note": "(stereo not given)", "Potency": "inactive"},
      {"smiles": "CCN(CC)C(=O)CC(c1ccc(OC)cc1)c1c(OC)cc(OC)c2ccc(=O)oc12", "note": "(stereo not given)", "Potency": "inactive"},
      {"smiles": "CN(C)c1ccc(N=c2sc3ccccc3n2C)cc1", "Potency": "7.57 µM (active)"},
      {"smiles": "O=C(NC1CCCCC1)N1CCN(C2CCCCC2)CC1", "Potency": "inactive"},
      {"smiles": "CC(=O)Oc1ccc(C(=O)OCC(=O)c2c(N)n(C)c(=O)n(C)c2=O)cc1OC(C)=O", "Potency": "6.01 µM (active)"},
      {"smiles": "CCSc1nnc(-c2ccc(S(=O)(=O)N3CCOCC3)cc2)n1C", "Potency": "inactive"},
      {"smiles": "O=C(O)CSc1ccc2nnc(-c3cccnc3)n2n1", "Potency": "inactive and 13.5 µM (active)"},
      {"smiles": "CCCC[C@@]1(C2CCCC2)Cc2cc(OCC(=O)O)c(Cl)c(Cl)c2C1=O", "Potency": "inactive"},
      {"smiles": "O=C(O)c1ccc2c(=O)n3cc(C(=O)c4ccccc4O)cc(Cl)c3nc2c1", "Potency": "12 µM (active)"},
      {"smiles": "COc1ccccc1/C=C/C(=O)Oc1cccc2cccnc12", "Potency": "3.38 µM (active)"},
      {"smiles": "O=C(Oc1cncc(Cl)c1)c1sccc1Cl", "Potency": "inactive"},
      {"smiles": "O=C(CSc1ccc2nnc(-c3ccccn3)n2n1)Nc1ccccc1C(F)(F)F", "Potency": "10.7 µM (active)"},
      {"smiles": "COc1cc(C)c(/C=C/C(C)=C/C=C/C(C)=C/C(=O)O)c(C)c1C", "Potency": "inactive"},
      {"smiles": "COc1ccccc1CNC(=O)c1ccc2c(=O)n(CCCN3CCCC3=O)c(=S)[nH]c2c1", "Potency": "inactive"},
      {"smiles": "CCN(CC)c1ccc(NC(=O)c2ccc3c(c2)c(C)c(C)n3C)cc1", "Potency": "10.7 µM (active)"},
      {"smiles": "N[C@@H](Cc1cnc[nH]1)C(=O)Nc1ccc2ccccc2c1", "Potency": "19 µM (active)"},
      {"smiles": "CN(C)c1ccc(/C=C2\\C=Cc3ccccc32)cc1[N+](=O)[O-]", "Potency": "7.57 µM (active)"},
      {"smiles": "Oc1c(Cl)cc(CN2CCOCC2)c2cccnc12", "Potency": "0.601 µM (active)"}
    ]}
  ]
}
